Screens from PubChem.
Most compounds without a hit are left out; they make up all but 7.3% or so of the library.
ELG1 genotoxic: qHTS screen for small molecules that induce genotoxicity in human embryonic kidney (HEK293T) cells expressing luciferase-tagged ELG1; HEK293T ELG1-luciferase reporter, luminescence, 16 h; Potency, µM (series often up to 46 µM), without a hit: at the highest dose activity change, positive = activation, actives largely listed as activators; 330,000 tested, 1.3% active; further: % of control where 0% means no effect; nearly all actives have a fitted effect of over 60% in size
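ELG1-luciferase HEK293T cells, 2,000/well; compound pinned in; 16 hr, 37 °C, 5% CO2; ONE-Glo, 30 min RT; luminescence on CCD imager.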
SMN2 splice up: qHTS Assay for Enhancers of SMN2 Splice Variant Expression; HEK293 SMN2-luciferase splicing reporter, luminescence, 30-36 h; Potency, µM (highest dose often 46.1 µM), for the others: at the top dose activity change, positive = activation, most hits filed as activators; 210,000 tested, 2.8% active; further: % of control where 0% means no effect; nearly all actives have a fitted effect of over 55% in size
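HEK293 cells carry an SMN2 […]–luciferase reporter in which exon 7 inclusion puts luciferase in frame. Cells were plated 10-12 h before compound addition, then incubated 30-36 h at 37C. ONE-Glo luminescence was read; sodium butyrate at 4.5 mM final served as control.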
Rab9 prom act: qHTS Assay for Rab9 Promoter Activators; Huh7 Rab9 promoter-luciferase reporter, luminescence, 24 h; Potency, µM (top dose mostly 9.22 µM), inactives show at the highest dose activation, negative = inhibition, hits mostly activators; 320,000 tested, 2.8% active; AID 485297, 2010; further: % of control where 0% means no effect; nearly all actives have a fitted effect of over 60% in size
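Luciferase signal after 10 min detection reagent at ambient indicates Rab9 promoter upregulation; stably transfected Huh7 cells were treated 24 h with compound in DMSO at 37 °C, 5% CO2.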
NPC1 promoter act: qHTS Assay for NPC1 Promoter Activators. Huh7 NPC1 promoter luciferase reporter, 24 h. Potency, µM (doses to about 9.22 µM), for the others: at the highest dose activation, most hits filed as activators. 320,000 tested, 2.4% active. AID 485313, 2010; further: % of control where 0% means no effect; nearly all actives have a fitted effect of over 60% in size
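Compounds in DMSO were transferred onto Huh7 NPC1-luciferase reporter cells pre-incubated 2 h; after 24 h at 37 °C, Amplite reagent was dispensed and luminescence recorded 10 min later.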
FLuc modulator: qHTS profiling assay for firefly luciferase inhibitor/activator using purifed enzyme and Km concentrations of substrates (counterscreen for miR-21 project); Potency, µM (doses to about 57.5 µM), for the others: at the highest dose activity change, negative = inhibition, usual class: inhibitors; AID 588342, 2011; purified FLuc, Km substrates, luminescence inhibition; 360,000 tested, 6.9% active; Luciferin 4-monooxygenase (Photinus pyralis), P08659;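 further: plate controls were vehicle for no effect and reference inhibitor for full effect; nearly all actives have a fitted effect of over 55% in size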
Target sequence (P08659 whole entry, looked up): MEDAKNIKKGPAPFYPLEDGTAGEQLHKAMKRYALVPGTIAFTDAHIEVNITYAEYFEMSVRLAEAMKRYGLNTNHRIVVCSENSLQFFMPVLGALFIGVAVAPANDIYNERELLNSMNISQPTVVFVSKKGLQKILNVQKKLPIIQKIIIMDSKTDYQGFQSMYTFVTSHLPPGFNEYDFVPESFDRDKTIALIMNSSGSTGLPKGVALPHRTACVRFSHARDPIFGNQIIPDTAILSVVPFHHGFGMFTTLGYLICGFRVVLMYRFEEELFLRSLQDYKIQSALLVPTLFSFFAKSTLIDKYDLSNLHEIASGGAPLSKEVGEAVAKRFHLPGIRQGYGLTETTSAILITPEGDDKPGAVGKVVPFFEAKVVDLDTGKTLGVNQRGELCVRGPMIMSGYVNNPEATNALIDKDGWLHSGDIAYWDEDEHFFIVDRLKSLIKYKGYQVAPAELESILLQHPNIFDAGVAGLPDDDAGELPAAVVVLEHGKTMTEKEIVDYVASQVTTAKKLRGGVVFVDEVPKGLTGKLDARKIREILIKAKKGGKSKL
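Purified P. pyralis luciferase, 10 nM final, with Km-level 10 uM D-luciferin and 10 uM ATP in 50 mM Tris acetate pH 7.5, 10 mM Mg acetate, 0.01% Tween-20, 0.05% BSA; 6-point qHTS titration about 60 µM downward; luminescence read.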
uPA surface inh: qHTS for Inhibitors of Cell Surface uPA Generation. cell surface uPA generation assay, qHTS. Potency, µM (series often up to 38.3 µM), without a hit: top-dose activity change, negative = inhibition, actives largely listed as inhibitors. 330,000 tested, 0.31% active. AID 540303, 2011; active means well fitted inhibition curve with a large enough effect; inconclusive means small, poorly fitted or top-dose-only effect; inactive means no such curve, though single readings can be large or run the other way; tested in mouse RAW 264.7 cells; further: on the % scale 0 is the no-effect control and ±100 the full control effect; nearly all actives have a fitted effect of over 55% in size
* = called active by the depositor; u = inconclusive; x = not tested or not shown; [ ] = remark or other dose. Unless noted, the call rests on the fitted dose curve; in most records, active means well fitted curve in the direction sought with a large enough effect; inconclusive means small, poorly fitted or top-dose-only effect, or another doubt; inactive means no such curve, though single readings can be large; an effect the other way counts as inactive or inconclusive. Potency means the concentration at half of the fitted maximal effect.

SMILES | ELG1 genotoxic | SMN2 splice up | Rab9 prom act | NPC1 promoter act | FLuc modulator | uPA surface inh
O=C(O)c1cc(-n2c(/C=C\c3ccc(F)cc3)nc3ccccc3c2=O)ccc1Cl | x | x | x | x | 24µM* | x
Cc1cccc(OCCN2C(=O)c3ccccc3C2=O)c1 | u | 19% | 3.5µM* | 27% | 24µM* | -2%
Cc1ccccc1C(=O)Nc1nnc(SCc2cc(=O)c3c(C)ccc(C)c3[nH]2)s1 | x | x | x | x | -13% | x
CSc1nc2nc(-c3ccccc3)cc(=O)n2[nH]1 | u | u | 1% | 19% | 6.7µM* | -13%
CCOc1ccc(C(=O)NCc2ccccc2)cc1Br | 1% | -7% | -3% | 1% | -18% | 1%
O=C(O)Cc1sc(Nc2cccc3ccccc23)nc1-c1ccc(F)cc1 | 3% | x | -2% | -2% | u | -12%
CCOc1ccc(-c2cc(CCCC(=O)NCCc3cc(OC)c(OC)c(OC)c3)no2)cc1 | x | -17% | x | x | 13µM* | x
COC(=O)c1ccc2c(c1)C(=O)/C(=C/c1ccc(O)cc1)O2 | 11% | -8%[1.84 µM] | u | 27% | u | -3%
Cc1nnc(NC(=O)c2csc3c2CCCC3)s1 | u | 22% | 18% | 17% | u | x
COc1cccc(-n2c(=O)c3c(C)c(C(=O)N(C)C)sc3n(Cc3ccc(F)cc3Cl)c2=O)c1 | x | x | x | x | 5% | x
CC(C)(C)c1ccc(/C=C/C(=O)N2CCN(c3ncccn3)CC2)cc1 | -3% | -4% | -3% | -3% | 24µM* | -4%
O=C(Nc1nnc(C(F)(F)F)s1)c1cccnc1 | 12% | 11µM* | 4.5µM* | u | 12µM* | x
CCN(C(=O)/C=C/c1ccc2c(c1)OCO2)c1ccccc1 | 1% | -8% | 14% | 8% | u | -4%
COc1ccc2nc(NCc3ccccc3)[nH]c2c1 | u | 13µM* | u | 17% | 15µM* | x
c1ccc(-c2ccc(-c3ccccn3)nn2)nc1 | 10% | 7.1µM* | 0.32µM* | 0.32µM* | 1.3µM* | x
Cc1c(C(=O)N2CCCC2)oc2ccc(Br)cc12 | 25% | x | 3% | 5% | u | 6%
O=C(Nc1ccc(Cl)cc1)C1C2CCCCC21 (configuration not stated) | u | x | 4µM* | 4µM* | 4.8µM* | u
CC(C)c1cccc2c([Si](C)(C)C)c3c(nc12)-c1cccc(=O)n1C3 | x | -5% | x | x | x | x
Cc1cc(/C=C(/C#N)c2nc3ccccc3[nH]2)c(C)n1-c1ccccc1C(=O)O | -3% | x | 0% | 0% | u | 5%
N#Cc1ccc2c(c1)C[C@]1(CCCCN3C(=O)c4ccccc4C3=O)Oc3c(c(=O)oc4ccccc34)C2O1 | x | x | 0%[1.84 µM] | -7%[1.84 µM] | 2%[11.5 µM] | x
Cc1cccc(N(Cc2cc(=O)[nH]c3ccccc23)C(=O)CCl)c1 | -11% | x | -43% | -15% | -1% | 7.1µM*
COc1ccccc1NC(=O)Cn1c(=O)n(-c2cccc(C)c2)c(=O)c2c1c1cc(C)ccc1n2C | x | x | x | x | 4% | x
O=C1C(=O)c2ccccc2C(O)=C1CCCCl | -13% | x | -43% | -20% | -20% | 11µM*
O=C(Nc1ccc(-c2n[nH]c(=S)o2)cc1)c1ccccc1Cl | 11% | x | 22% | 19% | 11µM* | -27%
CSc1ncc(C(=O)NCc2ccc(C)cc2)c(C)n1 | x | x | x | x | 4% | x
SMILES | ELG1 genotoxic | SMN2 splice up | Rab9 prom act | NPC1 promoter act | FLuc modulator | uPA surface inh
CC(CCn1cccn1)NC(=O)c1cc(COc2ccc(F)cc2Cl)on1 (configuration not stated) | 1% | x | 2% | -2% | 17µM* | 1%
O=C(COC(=O)c1ccccc1-c1ccccc1[N+](=O)[O-])c1ccccc1 | -2% | 1% | 2% | -3% | u | 1%
O=c1c2c3c(sc2nc2sc(CN4CCOCC4)cn12)CCCC3 | u | u | u | 4.5µM* | -5% | 7%
Brc1ccc(-c2ccc(/C=N/Nc3nncc(-c4ccccc4)n3)o2)cc1 | -1% | -4% | -1% | 2% | -11% | -2%
O=P(O)(O)OP(=O)(O)O | x | 1%[9.22 µM] | x | x | x | x
CCC(Oc1ccccc1)C(=O)N1CCN(Cc2cc(=O)n3nc(-c4cccc(C)c4)sc3n2)CC1 (configuration not stated) | x | x | x | x | -7% | x
Cc1cc(NC(=O)c2ccc(C)c(C)c2)no1 | u | x | 2.8µM* | 3.5µM* | 24µM* | u
Cc1cc(NC(=O)c2cccc(Br)c2)no1 | x | x | x | x | x | 0%
Cc1ccc(-c2nc(-c3ccccn3)no2)cc1[N+](=O)[O-] | 2.1µM* | x | 0.32µM* | 0.32µM* | 1.5µM* | u
CCOc1ccc(NC(=O)Cn2c(=O)n(Cc3ccccc3)c(=O)c3c4c(sc32)CN(C(C)=O)CC4)cc1 | x | 2% | x | x | 7% | x
COC(=O)[C@H](CCSC)NC(=O)Cn1cnc(C(=O)Nc2ccc(C)c(C)c2)n1 | u | x | x | x | x | 10µM*
Cc1ccc(C(=O)Nc2ccc(Oc3ccc(C(=O)O)c(C(=O)O)c3)cc2)cc1C | 1% | 0% | -9% | -1% | 6µM* | -5%
O=C1c2ccccc2NC(c2ccccc2O)N1c1ccc(F)cc1 (configuration not stated) | u | x | 4µM* | 4µM* | -14% | -7%
COc1cccc2cc(C(=O)OCc3ccccc3)c(=O)oc12 | 4% | x | 11% | 2% | 6µM* | 4%
O=C(/C=C/c1ccc(F)cc1)NCCC1=CCCCC1 | 13% | u | u | u | 15µM* | -9%
Cc1ccc(C)c(CN2C(=O)c3ccccc3Sc3ccc(C(=O)NCc4ccco4)cc32)c1 | x | x | x | x | -3% | x
N#C/C(=C/c1cn(CC(=O)O)c2ccccc12)C(=O)Nc1ccccc1 | 2% | x | -8% | -3% | 15µM* | -3%
CCCCc1ccc(NC(=O)C2CCCO2)cc1 (configuration not stated) | u | 10µM* | 2.2µM* | 1.6µM* | 13µM* | -7%
COc1ccc(NC(=O)c2cccc(OC(F)F)c2)cc1Cl | 5.8µM* | u | 2.2µM* | 3.5µM* | 11µM* | -6%
O=C(O)Cc1ccc(NC(=O)Nc2cccc(Cl)c2)cc1 | 3% | x | 3% | -3% | 17µM* | 2%
COc1ccc(NC(=O)c2cnc3sccn3c2=O)cc1 | 4.1µM* | 14µM* | 2.5µM* | u | u | -2%
